Data on ten compounds can be found in PubChem BioAssay.

Values without a mark were called inactive.

Homeobox protein Hox-A13 (Mus musculus), sequence (Q62424 whole entry, looked up): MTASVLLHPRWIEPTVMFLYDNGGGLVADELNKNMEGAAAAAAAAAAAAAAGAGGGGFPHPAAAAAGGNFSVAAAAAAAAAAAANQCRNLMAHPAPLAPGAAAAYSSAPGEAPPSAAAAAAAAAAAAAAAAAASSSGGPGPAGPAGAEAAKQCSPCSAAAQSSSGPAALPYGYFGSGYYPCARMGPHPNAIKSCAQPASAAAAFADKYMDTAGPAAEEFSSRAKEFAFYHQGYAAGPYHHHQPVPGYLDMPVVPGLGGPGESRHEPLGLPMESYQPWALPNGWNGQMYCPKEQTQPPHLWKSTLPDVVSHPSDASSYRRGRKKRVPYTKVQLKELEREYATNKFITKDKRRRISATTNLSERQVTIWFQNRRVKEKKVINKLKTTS

The experiment concerns the target Homeobox protein Hox-A13 (Mus musculus) (UniProt Q62424). The experiment in a line: disruptors of Hoxa13 oligonucleotide interaction – biochemical, fluorescence polarization, labeled oligonucleotide, primary screen (AID 1185). The conditions noted are these: Hoxa13:DNA binding, 15 min, higher = more signal, called active from +8 up or from −8 down. (In fluorescence polarisation assays a small probe gives low polarisation when free and higher when bound to something large.)
Turning to `COc1cccc([C@H]2Oc3ccc(OC)cc3C(=NOC[C@@H](O)COCc3ccco3)[C@@H]2O)c1`, the z-score was -5.25.

For `O=c1n(Cc2cc3c(cc2Cl)OCO3)c(=O)n2n1CC[C@@H]1C(=NOCc3ccccc3)[C@H]3O[C@H]3[C@@H](O)[C@@H]12`, the z-score is 0.962.

In the case of `COc1ccc(O[C@H]2C=C[C@@H](c3ccccc3)O[C@@H]2COC(=O)CCC(C)=NO[C@@H]2O[C@H](COC(C)=O)[C@@H](OC(C)=O)[C@H](OC(C)=O)[C@H]2OC(C)=O)cc1`, the z-score is -4.34.

Take `COc1ccc(O[C@H]2C=C[C@@H](c3ccccc3)O[C@@H]2COC(=O)CCC(C)=NOC[C@@H](O)[C@H]2O[C@@H]3OC(C)(C)O[C@@H]3[C@H]2O)cc1`: the z-score was -5.83.

With `CC(C)=NO[C@H](C)c1cn([C@H](CO)Cc2ccccc2)nn1`, the z-score was 0.584.

As to `O=C1[C@H]2[C@H]3[C@H](O)[C@H](O)CC(=NOCc4ccccc4)[C@@H]3CC[C@H]2C(=O)N1C[C@@H]1CCCO1`, the z-score is -1.49.

Take `COC(=O)[C@H](C)NC(=O)CCC1CC(OC(=O)NCCc2ccc(F)cc2)CC2(CCCC(COC(=O)NCCC(C)C)O2)O1` (stereo not given in full): the z-score was -6.77.

For `COC(=O)[C@H](C)NC(=O)CCC1CC(OC(=O)NCc2ccc3c(c2)OCO3)CC2(CCCC(COC(=O)NCC(c3ccccc3)c3ccccc3)O2)O1` (stereo not given in full), the z-score was -6.84.

As for `COC(=O)CC=C[C@@H](C)[C@@H](C=NOCC[C@@H]1C=C[C@H](OC(C)=O)[C@@H](COC(C)=O)O1)OC`, the z-score was -1.14.

Turning to `COC(=O)[C@H]1[C@@H](O)[C@@]2(O)c3ccccc3O[C@@]2(c2ccccc2)[C@@H]1c1ccccc1`, the z-score is -1.51.
